This excerpt belongs to a sample that is enriched for hits.
TDP1 cell CPT: qHTS for Inhibitors of human tyrosyl-DNA phosphodiesterase 1 (TDP1): qHTS in cells in presence of CPT; chicken DT40 Tdp1-/-;hTDP1 cells + 20 nM CPT, ATP luminescence, 48 h; Potency, µM (top dose mostly 46.2 µM), inactives show at the top dose activity change, negative = growth inhibition, hits mostly inhibitors; actives 12% (n = 420,000); AID 686979, 2013; note: potency is the fitted concentration of half-maximal effect; nearly all actives have a fitted effect of over 55% in size
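Chicken DT40 Tdp1-/- cells stably complemented with human TDP1 were seeded at 400 cells/well in medium containing 20 nM camptothecin, exposed to pin-transferred compounds, and grown at 37 °C for at least 48 hr. Viability was read as ATP luminescence.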
ALOX12 inh: Primary qHTS assay for inhibitors of human arachidonate 12S-lipoxygenase (ALOX12): Round 2. Polyunsaturated fatty acid lipoxygenase ALOX12 (Homo sapiens), P18054. purified 12hLO, xylenol orange hydroperoxide absorbance. Potency, µM (titrated, usually from 108 µM), for the others: at the top dose activity change, negative = inhibition, hits mostly inhibitors. actives 1.1% (n = 580,000). AID 1671190, 2021; note: potency is the fitted concentration of half-maximal effect
Target sequence (P18054 whole entry, looked up): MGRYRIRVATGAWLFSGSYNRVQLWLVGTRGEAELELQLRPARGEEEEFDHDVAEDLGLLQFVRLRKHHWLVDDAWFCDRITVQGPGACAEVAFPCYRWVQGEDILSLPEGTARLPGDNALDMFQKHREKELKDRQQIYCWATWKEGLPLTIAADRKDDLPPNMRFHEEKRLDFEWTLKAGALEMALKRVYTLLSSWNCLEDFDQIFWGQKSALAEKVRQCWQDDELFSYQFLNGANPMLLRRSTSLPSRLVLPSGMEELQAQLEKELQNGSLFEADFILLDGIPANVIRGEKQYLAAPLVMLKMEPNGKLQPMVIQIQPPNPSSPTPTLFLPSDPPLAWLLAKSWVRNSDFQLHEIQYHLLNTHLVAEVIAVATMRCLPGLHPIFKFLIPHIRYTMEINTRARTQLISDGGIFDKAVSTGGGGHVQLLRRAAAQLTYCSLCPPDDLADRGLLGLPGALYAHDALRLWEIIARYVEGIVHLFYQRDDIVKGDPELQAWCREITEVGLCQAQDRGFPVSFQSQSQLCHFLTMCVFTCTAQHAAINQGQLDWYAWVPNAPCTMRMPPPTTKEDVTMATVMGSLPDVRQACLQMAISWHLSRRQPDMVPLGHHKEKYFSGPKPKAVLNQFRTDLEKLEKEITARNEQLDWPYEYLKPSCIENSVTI
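Hydroperoxide product was detected by ferrous iron/xylenol orange as the 573 to 405 nm absorbance ratio. Arachidonic acid at 40 uM (final) was turned over for 30 min at room temperature by 150 nM human 12hLO, pH 7.0 Hepes buffer, after 15 min compound preincubation.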
HT1080NT lethal: qHTS for induction of synthetic lethality in tumor cells producing 2HG: qHTS for the HT-1080-NT fibrosarcoma cell line | actives 1.6% (n = 360,000) | HT-1080-NT fibrosarcoma viability, CellTiter-Glo ATP luminescence, 48 h | Potency, µM (doses to about 46.1 µM), for inactives: at the top dose activity, negative = less viability, actives largely listed as cytotoxic;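 note: NT is the 2HG producing partner of a matched IDH1 knockdown line; potency is the fitted concentration of half-maximal effect; 0% = DMSO-treated cells and -100% = media-only wells without cells; nearly all actives have a fitted effect of over 55% in size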
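Read-out is CellTiter-Glo luminescence after 10 minutes at room temperature, following 48 hours' compound treatment of HT-1080-NT cells (750 cells/well, RPMI, 5% FBS, 37 degrees C).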
DT40 TDP1 no CPT: qHTS for Inhibitors of human tyrosyl-DNA phosphodiesterase 1 (TDP1): qHTS in cells in absence of CPT; Potency, µM (top dose mostly 46.2 µM), for the others: at the highest dose activity change, negative = growth inhibition, hits mostly inhibitors; AID 686978, 2013; actives 15% (n = 420,000); DT40 Tdp1-/- hTDP1 cells, no CPT, ATP luminescence, 48 h; note: potency is the fitted concentration of half-maximal effect; nearly all actives have a fitted effect of over 55% in size
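Seeded 400 DT40-hTDP1 cells/well (vehicle DMSO, no 20 nM CPT); pinned compounds; ≥48 hr at 37 °C; CellTiter-Glo luminescence as viability measure.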
HT1080 IDH1KD tx: qHTS for induction of synthetic lethality in tumor cells producing 2HG: qHTS for the HT-1080-IDH1KD cell line. actives 2% (n = 360,000). Potency, µM (series often up to 46.1 µM), for inactives: at the highest dose activity, negative = toxicity, most hits filed as cytotoxic. HT-1080 IDH1 knockdown viability, ATP luminescence, 48 h. AID 686971, 2013;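 note: potency is the fitted concentration of half-maximal effect; 0% = DMSO wells and -100% = cell-free medium wells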
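HT-1080-IDH1KD cells (IDH1 knocked down), 750/well in RPMI with 5% FBS, treated with compound 48 h at 37 degrees C. Viability by CellTiter-Glo luminescence, normalised to DMSO and no-cell wells; concentration-response curves classed.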
IL1B secr inh: qHTS for Inhibitors of Inflammasome Signaling: IL-1-beta AlphaLISA Primary Screen | THP-1 LPS/ATP IL-1B secretion, AlphaLISA, 16 h; active compounds read low | activity change, % at 57.5 µM | actives 4.7% (n = 360,000) | AID 743279, 2014; in the data active = activity change below about -50%; inconclusive = mostly about -30% to -49%
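Secreted IL-1B measured by AlphaLISA bead assay after 16 h compound exposure of THP-1 cells; compounds (final up to 57.5 uM) added 1 h before LPS (250 ng/mL) and ATP (1.25 mM) stimulation; lower signal means less secretion.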
The depositor's hits bear a star; u = inconclusive; x = no result shown; ! = not confirmed by another sample; [ ] = remark or other dose. Unless noted, calls come from the whole dose curve; as a rule, active = well fitted curve in the direction sought with a large enough effect; inconclusive = small, poorly fitted or top-dose-only effect, or another doubt; inactive = no such curve, though single readings can be large; an effect the other way counts as inactive or inconclusive. Unless noted, % is set by controls: 0 for no effect and ±100 for the full control effect.

SMILES	TDP1 cell CPT	ALOX12 inh	HT1080NT lethal	DT40 TDP1 no CPT	HT1080 IDH1KD tx	IL1B secr inh
Cc1nc2c(-c3ccccc3)c[nH]n2c(=O)c1Cc1ccccc1	23.1µM*	-2.8%	7.1%	23.1µM*	-3.9%	-2.8
Cc1cccc(Cn2c(CN3CCCC(C)C3)nc3c2c(=O)n(C)c(=O)n3C)c1 (configuration not stated)	u	-7.0%	x	u	x	x
Cc1cc(C)n2nc(SCC(=O)c3cc(C)n(-c4cc(C)on4)c3C)nc2n1	10.3µM*	-25.2%	u	10.3µM*	-6.3%	-4.8
O=C(NC(=S)Nc1ccc(CN2CCOCC2)cc1)c1ccc2c(c1)OCCO2	u	0.0%	u	14.6µM*	u	u
CCOc1ccc(C(=O)Nc2cccc(NC(=O)c3ccco3)c2)cc1Cl	u	-20.2%	x	16.4µM*	x	x
Nc1ncnc(Sc2ccc(Cl)cc2)c1[N+](=O)[O-]	4.61µM*	-16.0%	-2.6%	5.8µM*	-14.2%	u
CC(=O)c1cccc(S(=O)(=O)N2CCCC(c3nc4c(nnn4Cc4ccccc4Cl)c(=O)[nH]3)C2)c1 (configuration not stated)	-18.3%	-22.6%	-24.9%	-26.6%	u	-70.4*
COc1ccc(CCN2C(=O)c3ccccc3C2c2nnnn2-c2ccc3c(c2)OCCO3)cc1OC (configuration not stated)	-18.1%	-14.6%	1.7%	u	19.5%	-2.8
CCOc1ccccc1CNC(=O)CCn1ccc2cc(S(=O)(=O)N3CCC(C)CC3)ccc21	9.2µM*	0.0%	x	11.6µM*	x	x
COc1ccccc1C(=O)N(Cc1nc(-c2ccc(Cl)cc2)no1)C(C)C	29.1µM*	-26.1%	-3.5%	16.4µM*	-22.0%	8.1
Cc1cc(-n2c(C)cc(C(=O)CSc3nnc(COc4ccc(Cl)cc4)o3)c2C)no1	x	-0.4%	x	x	x	x
COc1ccc(NC(=O)c2cnc(SC)nc2C(F)(F)F)c(OC)c1	x	-1.8%	x	x	x	x
O=C1c2cccnc2C(=O)N1Cc1ccc(Cl)cc1	-14.9%	0.0%	0.4%	-10.9%	7.1%	12.5
O=C(CCS(=O)(=O)c1ccccc1)Nc1nnc(C(F)(F)F)s1	u	-9.8%	u	13µM*	18.4µM*	3.3
COc1cc(OC)c(N(C)S(=O)(=O)c2cccc(C(=O)NC(C)C3CC4CCC3C4)c2)cc1Cl (configuration not stated)	18.4µM*	-6.9%	4.1%	23.1µM*	-1.8%	18.3
COc1ccc(Nc2nc(N)c(C(=O)c3ccc(OC)c(OC)c3)s2)cc1	x	4.3%	x	x	x	x
CC(C)N(CC#CCC1(O)c2ccccc2-c2ccccc21)CCO	-14.4%	7.94µM*	6.3%	-12.2%	0.3%	-1.1
CS(=O)(=O)N1CCN(c2ccc(NC(=S)NC(=O)c3ccc4c(c3)OCO4)cc2)CC1	-16.5%	u	-8.7%	u	-1.9%	56.0
Cc1noc(C)c1S(=O)(=O)N1CCCC(Cc2noc(-c3ccncc3)n2)C1 (configuration not stated)	x	18.5%	x	x	x	x
COc1ccc(CNC(=O)CCCCCNc2nc(=S)[nH]c3ccccc23)cc1	u	-8.3%	-9.6%	10.3µM*	-13.2%	-15.7
COC[C@@H]1CN(C(=O)c2cccc(C#N)c2)C[C@H]1c1nc(C2CC2)no1	x	34.1%	x	x	x	x
Cc1cccc(/C=C/C(=O)c2ccc(NC3=NCCCS3)cc2)c1	13µM*	-16.8%	u	7.31µM*	u	-86.7*
COc1ccccc1N1CCN(C(=O)c2c3c(nc4ccccc24)C(=O)N(C2CCCCC2)C3)CC1	13µM*	u	x	20.6µM*	x	x
Cc1ccc(S(=O)(=O)CCC(=O)Nc2nnc(-c3ccco3)o2)cc1	u	13.2%	6.0%	u	-0.7%	-13.7
CC(=O)NCCc1cc2ccc(C)c(C)c2[nH]c1=O	0.5%	40.5%[57.4 µM]	-0.9%	-2.2%	8.6%	11.9
SMILES	TDP1 cell CPT	ALOX12 inh	HT1080NT lethal	DT40 TDP1 no CPT	HT1080 IDH1KD tx	IL1B secr inh
CCN1CCN(CCNC(=O)c2ccc(/C=C3\Sc4ccccc4N(Cc4ccccc4F)C3=O)cc2)CC1	u	u	16.4µM*	u	20.6µM*	30.0
Cc1cc(C)c(C(=O)COC(=O)c2cccc(S(=O)(=O)NCc3ccccc3)c2)cc1C	u	9.2%	-9.7%	16.4µM*	-2.2%	22.5
O=C(Nc1cccc(OCc2ccc(F)cc2)c1)c1ccncc1	x	31.8%	x	x	x	x
Cc1ccccc1N1C(=O)C(Oc2ccc(Cl)cc2)C1CNC(C)(C)C (configuration not stated)	u	u	-12.0%	u	-10.3%	-55.1*
N#Cc1c2nc3ccccc3nc2n2cc(NC(=O)c3ccc(F)cc3)ccc12	4.11µM*	39.8µM*	-1.6%	4.61µM*	6.6%	-7.1
CN1CC(=O)N(C2CCCNCC2)Cc2c1ncnc2N1CCN(Cc2ccccc2)CC1 (configuration not stated)	x	-13.8%[6.33 µM]	x	x	x	x
N#Cc1c(-c2ccccc2)nc(SCc2nc(N)nc(N3CCCCC3)n2)[nH]c1=O	11.6µM*	u	-5.0%	u	u	0.0
Cc1ncsc1-c1nc(CC2CCN(C)CC2)nn1Cc1ccccc1	x	3.8%	x	x	x	x
O=C(c1ccc(COc2c(F)c(F)cc(F)c2F)o1)N1CCN(c2ccc(Cl)cc2)CC1	13µM*	-13.9%	8.0%	16.4µM*	u	-5.2
COc1ccc(NS(=O)(=O)c2cccc(C(=O)N3CCN(Cc4cc(OC)ccc4OC)CC3)c2)cc1	u	u	-7.6%	u	-6.5%	-15.2
Cc1cc2c(cc1C)N(C(=O)CSC1=NCCS1)C(C)(C)c1ssc(=S)c1-2	u	u	-28.5%	u	u	-50.1*
O=C(O)/C=C/C(=O)Nc1nc(-c2ccc3ccccc3c2)cs1	-12.0%	0.5%	2.2%	-20.3%	-0.6%	13.3
CC1Cc2ccccc2N1c1ncnc(N)c1[N+](=O)[O-] (configuration not stated)	4.11µM*	0.0%	-10.6%	1.46µM*	6.2%	-91.9*
Cc1ccc(NC(=O)Cn2c(=O)n(CC(=O)NCCc3ccccc3)c(=O)c3ccccc32)cc1C	u	u	x	3.26µM*	x	x
O=C1N[C@@H](Cc2c[nH]c3ccccc23)COC(=O)[C@@H](Cc2ccc(F)cc2)CC/C=C/C[C@@H]1CC(=O)N(CCO)Cc1ccccc1	u	0.0%	-20.3%	25.9µM*	u	-60.3*
COc1cc(NC(=O)NCCn2c(C(F)(F)F)nc3ccccc32)cc(OC)c1	x	-12.1%	x	x	x	x
CCCNC(=O)CSc1nc2ccccc2nc1C	x	48.4%	x	x	x	x
O=C(CN1CCN(C(=O)c2cccnc2SC(F)F)CC1)Nc1ccccc1Cl	x	10.6%	x	x	x	x

Screening data from PubChem BioAssay.
